# In article PMC7862700, “An all-to-all approach to the identification of sequence-specific readers for epigenetic DNA modifications on cytosine”:
# Legend:
# Experiment in all cases: DAPPL (digital affinity profiling via proximity ligation, sequencing); 10 mM Tris-HCl pH 7.5, 50 mM NaCl, 1 mM DTT, 4% glycerol, room temperature, 30 min; GST-TFs on glutathione beads, 16-mer random dsDNA library, 0.1% formaldehyde crosslink after washing; high values mean tight binding
# [1] = target: T1, FLI1 (Homo sapiens, UniProt Q01543 1-452); settings: protein: recombinant; tags: N-terminal GST; dsDNA, one strand shown
# T1 sequence: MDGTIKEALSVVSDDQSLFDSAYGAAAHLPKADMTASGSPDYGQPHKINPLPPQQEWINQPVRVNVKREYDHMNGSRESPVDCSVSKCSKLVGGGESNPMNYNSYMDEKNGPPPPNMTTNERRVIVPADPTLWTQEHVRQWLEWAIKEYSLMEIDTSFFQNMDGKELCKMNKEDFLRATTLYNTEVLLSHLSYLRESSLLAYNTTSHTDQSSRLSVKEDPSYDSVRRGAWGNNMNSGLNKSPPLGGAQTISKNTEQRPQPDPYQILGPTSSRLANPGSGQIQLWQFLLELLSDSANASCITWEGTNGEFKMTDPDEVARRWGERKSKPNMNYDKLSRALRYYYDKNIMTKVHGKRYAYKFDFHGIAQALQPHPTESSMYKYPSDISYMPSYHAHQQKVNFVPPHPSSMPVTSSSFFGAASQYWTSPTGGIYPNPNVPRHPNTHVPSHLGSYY
# Summary of the method: (§1)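 In yeast, human transcription factors were expressed with a GST fusion, then pulled down on glutathione beads and given DNA barcodes. Pooled with a tag-only sample, they were exposed to 200 nmole of a 16-mer random double-stranded DNA library (Tris/NaCl/DTT/glycerol buffer, room temperature, 30 min), washed, crosslinked with 0.1% formaldehyde, proximity-ligated using BsaI/T4 ligase for 1 h at 37 °C, PCR-amplified and read on an Illumina NextSeq500. Each hexamer's frequency of reads for a factor, divided by the matching frequency for the tag-only sample, gives the binding signal.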
# [2] = target: T2, ELK1 (Homo sapiens, UniProt P19419 1-428); settings: protein: recombinant; tags: N-terminal GST; dsDNA, one strand shown
# T2 sequence: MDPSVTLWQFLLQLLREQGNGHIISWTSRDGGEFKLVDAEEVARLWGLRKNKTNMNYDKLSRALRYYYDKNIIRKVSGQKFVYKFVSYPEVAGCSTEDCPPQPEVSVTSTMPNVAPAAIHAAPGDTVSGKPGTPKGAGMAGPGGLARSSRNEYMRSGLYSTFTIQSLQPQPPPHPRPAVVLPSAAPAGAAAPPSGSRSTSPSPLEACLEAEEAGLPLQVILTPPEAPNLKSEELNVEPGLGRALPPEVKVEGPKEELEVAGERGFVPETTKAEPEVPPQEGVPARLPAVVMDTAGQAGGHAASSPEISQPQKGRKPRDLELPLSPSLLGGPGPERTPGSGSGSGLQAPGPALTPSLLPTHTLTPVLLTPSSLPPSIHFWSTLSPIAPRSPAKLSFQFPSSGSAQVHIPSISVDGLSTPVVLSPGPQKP
# Summary of the method: as §1
# [3] = target: T3, GABPA (Homo sapiens, UniProt Q06546 1-454); settings: protein: recombinant; tags: N-terminal GST; dsDNA, one strand shown
# T3 sequence: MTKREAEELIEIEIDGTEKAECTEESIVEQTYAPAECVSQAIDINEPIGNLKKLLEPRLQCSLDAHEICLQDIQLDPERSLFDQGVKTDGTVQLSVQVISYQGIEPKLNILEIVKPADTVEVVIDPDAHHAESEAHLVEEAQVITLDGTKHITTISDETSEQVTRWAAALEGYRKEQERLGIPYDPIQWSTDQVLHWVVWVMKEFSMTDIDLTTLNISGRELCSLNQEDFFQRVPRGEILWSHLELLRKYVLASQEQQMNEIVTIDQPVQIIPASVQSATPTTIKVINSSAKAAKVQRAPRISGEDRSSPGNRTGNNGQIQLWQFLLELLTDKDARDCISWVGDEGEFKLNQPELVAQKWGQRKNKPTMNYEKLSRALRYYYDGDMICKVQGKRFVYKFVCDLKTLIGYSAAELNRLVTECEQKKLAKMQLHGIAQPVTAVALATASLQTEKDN
# Summary of the method: as §1
# [4] = target: T4, ERG (Homo sapiens, UniProt P11308 1-479); settings: protein: recombinant; tags: N-terminal GST; dsDNA, one strand shown
# T4 sequence: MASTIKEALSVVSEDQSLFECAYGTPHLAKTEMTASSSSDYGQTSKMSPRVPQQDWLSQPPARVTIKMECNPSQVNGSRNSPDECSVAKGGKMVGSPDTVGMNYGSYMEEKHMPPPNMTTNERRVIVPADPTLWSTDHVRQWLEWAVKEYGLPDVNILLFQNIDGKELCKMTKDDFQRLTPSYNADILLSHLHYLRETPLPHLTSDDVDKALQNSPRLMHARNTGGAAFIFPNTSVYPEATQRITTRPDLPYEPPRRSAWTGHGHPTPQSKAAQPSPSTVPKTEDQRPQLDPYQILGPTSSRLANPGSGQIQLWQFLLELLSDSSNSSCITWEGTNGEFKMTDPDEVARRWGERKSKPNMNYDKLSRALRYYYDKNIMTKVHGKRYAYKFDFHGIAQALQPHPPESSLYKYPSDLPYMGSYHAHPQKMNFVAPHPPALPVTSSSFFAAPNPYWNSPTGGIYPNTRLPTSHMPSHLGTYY
# Summary of the method: as §1
# [5] = target: ELF1 (Homo sapiens, UniProt P32519 1-619); settings: protein: recombinant; tags: N-terminal GST; dsDNA, one strand shown
# Summary of the method: as §1
# [6] = target: T5, EHF (Homo sapiens, UniProt Q9NZC4 1-300); settings: protein: recombinant; tags: N-terminal GST; dsDNA, one strand shown
# T5 sequence: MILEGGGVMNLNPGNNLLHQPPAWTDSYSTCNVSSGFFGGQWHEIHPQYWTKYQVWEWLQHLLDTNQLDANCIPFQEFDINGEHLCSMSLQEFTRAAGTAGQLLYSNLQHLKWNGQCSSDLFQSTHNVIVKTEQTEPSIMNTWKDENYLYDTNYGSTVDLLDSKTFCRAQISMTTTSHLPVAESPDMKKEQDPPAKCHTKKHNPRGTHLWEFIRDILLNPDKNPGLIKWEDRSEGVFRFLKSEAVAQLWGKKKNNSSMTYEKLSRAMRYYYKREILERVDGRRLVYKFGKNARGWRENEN
# Summary of the method: as §1
# [7] = target: SPI1 (Homo sapiens, UniProt P17947 1-270); settings: protein: recombinant; tags: N-terminal GST; dsDNA, one strand shown
# Summary of the method: as §1
# [8] = target: SPIB (Homo sapiens, UniProt Q01892 1-262); settings: protein: recombinant; tags: N-terminal GST; dsDNA, one strand shown
# Summary of the method: as §1
# [9] = target: T6, ELK3 (Homo sapiens, UniProt P41970 1-407); settings: protein: recombinant; tags: N-terminal GST; dsDNA, one strand shown
# T6 sequence: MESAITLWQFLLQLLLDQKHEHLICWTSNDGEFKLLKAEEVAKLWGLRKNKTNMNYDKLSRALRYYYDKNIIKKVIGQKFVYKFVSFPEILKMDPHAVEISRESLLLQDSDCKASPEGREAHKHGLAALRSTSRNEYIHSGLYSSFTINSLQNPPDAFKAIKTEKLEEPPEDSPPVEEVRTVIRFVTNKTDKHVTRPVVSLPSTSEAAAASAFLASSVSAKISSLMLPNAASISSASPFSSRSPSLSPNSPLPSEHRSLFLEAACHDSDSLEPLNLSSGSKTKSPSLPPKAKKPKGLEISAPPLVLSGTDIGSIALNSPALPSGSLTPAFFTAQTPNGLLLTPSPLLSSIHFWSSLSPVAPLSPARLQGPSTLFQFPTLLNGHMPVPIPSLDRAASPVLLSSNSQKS
# Summary of the method: as §1
# [10] = target: T7, FEV (Homo sapiens, UniProt Q99581 1-238); settings: protein: recombinant; tags: N-terminal GST; dsDNA, one strand shown
# T7 sequence: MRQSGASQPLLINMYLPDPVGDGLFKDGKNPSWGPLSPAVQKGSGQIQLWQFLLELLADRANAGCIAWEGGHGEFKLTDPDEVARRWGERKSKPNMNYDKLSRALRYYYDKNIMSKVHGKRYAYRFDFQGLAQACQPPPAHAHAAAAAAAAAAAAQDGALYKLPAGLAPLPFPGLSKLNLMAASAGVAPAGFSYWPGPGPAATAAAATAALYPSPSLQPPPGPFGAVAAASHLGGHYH
# Summary of the method: as §1
# [11] = target: ETV5 (Homo sapiens, UniProt P41161 1-510); settings: protein: recombinant; tags: N-terminal GST; dsDNA, one strand shown
# Summary of the method: as §1
# [12] = target: HSF1 (Homo sapiens, UniProt Q00613 1-529); settings: protein: recombinant; tags: N-terminal GST; chain copies: 3; dsDNA, one strand shown
# Summary of the method: as §1
# [13] = target: T8, SPIC (Homo sapiens, UniProt Q8N5J4 1-248); settings: protein: recombinant; tags: N-terminal GST; dsDNA, one strand shown
# T8 sequence: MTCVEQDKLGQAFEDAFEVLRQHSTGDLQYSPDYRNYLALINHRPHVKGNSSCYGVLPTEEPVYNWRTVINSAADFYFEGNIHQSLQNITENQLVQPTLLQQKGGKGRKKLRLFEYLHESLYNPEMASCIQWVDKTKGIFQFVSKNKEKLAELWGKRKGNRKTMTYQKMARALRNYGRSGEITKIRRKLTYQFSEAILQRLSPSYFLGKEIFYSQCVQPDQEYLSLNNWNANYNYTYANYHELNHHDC
# Summary of the method: as §1
# [14] = target: ELF4 (Homo sapiens, UniProt Q99607 1-663); settings: protein: recombinant; tags: N-terminal GST; dsDNA, one strand shown
# Summary of the method: as §1
# [15] = target: T9, ELK4 (Homo sapiens, UniProt P28324-2 1-405); settings: protein: recombinant; tags: N-terminal GST; dsDNA, one strand shown
# T9 sequence: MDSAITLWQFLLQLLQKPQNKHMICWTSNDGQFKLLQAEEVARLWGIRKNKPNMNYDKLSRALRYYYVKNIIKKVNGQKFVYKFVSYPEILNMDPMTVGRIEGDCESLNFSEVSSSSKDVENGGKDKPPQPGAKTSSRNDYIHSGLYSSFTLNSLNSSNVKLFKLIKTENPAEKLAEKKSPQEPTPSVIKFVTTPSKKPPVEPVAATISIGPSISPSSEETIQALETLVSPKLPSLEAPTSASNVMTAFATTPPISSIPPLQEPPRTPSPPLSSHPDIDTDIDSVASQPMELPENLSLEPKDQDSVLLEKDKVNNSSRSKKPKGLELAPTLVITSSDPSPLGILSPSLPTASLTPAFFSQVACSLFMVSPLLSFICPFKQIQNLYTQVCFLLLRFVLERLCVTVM
# Summary of the method: as §1
# [16] = target: T10, ETV2 (Homo sapiens, UniProt O00321 1-342); settings: protein: recombinant; tags: N-terminal GST; dsDNA, one strand shown
# T10 sequence: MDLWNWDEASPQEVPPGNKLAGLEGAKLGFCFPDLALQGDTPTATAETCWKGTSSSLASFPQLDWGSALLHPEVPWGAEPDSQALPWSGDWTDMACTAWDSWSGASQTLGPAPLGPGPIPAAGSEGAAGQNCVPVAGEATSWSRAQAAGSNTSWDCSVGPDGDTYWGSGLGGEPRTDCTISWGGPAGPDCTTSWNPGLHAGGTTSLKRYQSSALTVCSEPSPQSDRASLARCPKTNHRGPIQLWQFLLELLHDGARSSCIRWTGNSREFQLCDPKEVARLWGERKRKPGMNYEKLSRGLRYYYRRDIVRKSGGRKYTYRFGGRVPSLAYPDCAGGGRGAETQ
# Summary of the method: as §1
# [17] = target: T11, ELF3 (Homo sapiens, UniProt P78545 1-371); settings: protein: recombinant; tags: N-terminal GST; dsDNA, one strand shown
# T11 sequence: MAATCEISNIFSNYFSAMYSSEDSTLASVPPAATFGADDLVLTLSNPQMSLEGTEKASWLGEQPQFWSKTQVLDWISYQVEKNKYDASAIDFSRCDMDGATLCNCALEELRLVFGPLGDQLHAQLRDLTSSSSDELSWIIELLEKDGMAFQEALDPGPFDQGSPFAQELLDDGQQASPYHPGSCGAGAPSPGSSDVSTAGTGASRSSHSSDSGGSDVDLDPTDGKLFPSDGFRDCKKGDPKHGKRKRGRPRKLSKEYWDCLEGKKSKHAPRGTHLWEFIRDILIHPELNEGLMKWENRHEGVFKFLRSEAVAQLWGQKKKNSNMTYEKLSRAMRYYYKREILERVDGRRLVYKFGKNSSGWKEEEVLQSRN
# Summary of the method: as §1
# [18] = target: CRX (Homo sapiens, UniProt O43186 1-299); settings: protein: recombinant; tags: N-terminal GST; dsDNA, one strand shown
# Summary of the method: as §1
# [19] = target: ETV1 (Homo sapiens, UniProt P50549 1-477); settings: protein: recombinant; tags: N-terminal GST; dsDNA, one strand shown
# Summary of the method: as §1
# ETV5, sequence (P41161 whole entry): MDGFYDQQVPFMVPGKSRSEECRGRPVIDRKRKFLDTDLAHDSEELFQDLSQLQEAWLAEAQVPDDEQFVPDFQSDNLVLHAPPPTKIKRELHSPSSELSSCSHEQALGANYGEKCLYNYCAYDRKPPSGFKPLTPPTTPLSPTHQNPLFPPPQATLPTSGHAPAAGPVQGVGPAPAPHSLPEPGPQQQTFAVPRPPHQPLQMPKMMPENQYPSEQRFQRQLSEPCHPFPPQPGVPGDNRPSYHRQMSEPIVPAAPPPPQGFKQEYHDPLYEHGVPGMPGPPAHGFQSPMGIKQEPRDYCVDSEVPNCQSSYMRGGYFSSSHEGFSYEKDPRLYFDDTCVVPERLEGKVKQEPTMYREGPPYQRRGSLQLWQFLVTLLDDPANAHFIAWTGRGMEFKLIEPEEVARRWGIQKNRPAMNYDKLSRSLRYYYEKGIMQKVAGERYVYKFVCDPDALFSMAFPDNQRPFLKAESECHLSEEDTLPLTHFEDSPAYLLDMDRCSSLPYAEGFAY
# CRX, sequence (O43186 whole entry): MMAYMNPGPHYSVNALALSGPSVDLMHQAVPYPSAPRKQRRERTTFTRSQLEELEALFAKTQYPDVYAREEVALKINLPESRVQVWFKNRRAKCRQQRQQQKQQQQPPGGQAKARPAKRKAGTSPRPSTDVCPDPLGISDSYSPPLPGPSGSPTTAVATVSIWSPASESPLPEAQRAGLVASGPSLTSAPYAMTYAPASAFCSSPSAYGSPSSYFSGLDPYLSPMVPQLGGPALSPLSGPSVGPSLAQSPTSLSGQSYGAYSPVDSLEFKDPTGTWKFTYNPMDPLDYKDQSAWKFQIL
# ELF4, sequence (Q99607 whole entry): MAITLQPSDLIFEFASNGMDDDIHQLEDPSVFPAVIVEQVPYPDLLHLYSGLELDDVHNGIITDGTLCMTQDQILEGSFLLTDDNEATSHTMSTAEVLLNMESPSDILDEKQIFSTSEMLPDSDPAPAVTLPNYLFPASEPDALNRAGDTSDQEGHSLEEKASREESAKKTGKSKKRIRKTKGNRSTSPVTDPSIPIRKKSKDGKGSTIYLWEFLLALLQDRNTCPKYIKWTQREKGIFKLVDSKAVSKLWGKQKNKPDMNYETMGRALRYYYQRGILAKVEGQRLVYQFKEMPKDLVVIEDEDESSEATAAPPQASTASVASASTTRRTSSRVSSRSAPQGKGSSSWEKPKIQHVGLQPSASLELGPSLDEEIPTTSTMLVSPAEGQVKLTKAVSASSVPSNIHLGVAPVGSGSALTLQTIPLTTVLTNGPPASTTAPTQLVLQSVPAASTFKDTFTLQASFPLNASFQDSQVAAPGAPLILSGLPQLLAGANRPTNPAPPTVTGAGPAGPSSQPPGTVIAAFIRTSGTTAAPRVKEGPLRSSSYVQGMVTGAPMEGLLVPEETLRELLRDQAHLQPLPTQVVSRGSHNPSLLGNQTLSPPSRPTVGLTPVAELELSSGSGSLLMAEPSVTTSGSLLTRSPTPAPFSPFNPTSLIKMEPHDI
# SPIB, sequence (Q01892 whole entry): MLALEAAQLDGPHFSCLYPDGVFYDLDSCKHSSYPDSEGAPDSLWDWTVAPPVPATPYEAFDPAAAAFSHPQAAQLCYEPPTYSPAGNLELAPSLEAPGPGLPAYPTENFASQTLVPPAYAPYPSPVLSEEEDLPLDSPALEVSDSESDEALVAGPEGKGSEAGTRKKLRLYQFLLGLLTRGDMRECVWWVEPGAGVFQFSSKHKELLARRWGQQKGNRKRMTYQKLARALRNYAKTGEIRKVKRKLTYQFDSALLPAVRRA
# ELF1, sequence (P32519 whole entry): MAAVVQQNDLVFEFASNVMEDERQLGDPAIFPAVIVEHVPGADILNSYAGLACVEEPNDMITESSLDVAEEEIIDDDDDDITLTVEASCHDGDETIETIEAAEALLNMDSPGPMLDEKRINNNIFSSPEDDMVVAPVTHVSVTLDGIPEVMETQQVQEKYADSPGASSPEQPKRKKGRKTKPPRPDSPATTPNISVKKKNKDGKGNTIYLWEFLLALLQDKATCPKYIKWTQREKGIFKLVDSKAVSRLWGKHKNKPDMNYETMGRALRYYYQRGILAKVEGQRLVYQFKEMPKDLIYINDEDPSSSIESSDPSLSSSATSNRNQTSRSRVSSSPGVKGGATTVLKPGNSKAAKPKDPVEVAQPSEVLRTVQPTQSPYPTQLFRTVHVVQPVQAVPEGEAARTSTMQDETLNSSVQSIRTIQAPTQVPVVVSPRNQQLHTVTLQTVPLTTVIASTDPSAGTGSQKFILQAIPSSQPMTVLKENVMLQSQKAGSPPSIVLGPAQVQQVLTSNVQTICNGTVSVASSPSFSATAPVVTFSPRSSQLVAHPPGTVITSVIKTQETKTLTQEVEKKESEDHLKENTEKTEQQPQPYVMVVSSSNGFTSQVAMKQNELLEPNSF
# HSF1, sequence (Q00613 whole entry): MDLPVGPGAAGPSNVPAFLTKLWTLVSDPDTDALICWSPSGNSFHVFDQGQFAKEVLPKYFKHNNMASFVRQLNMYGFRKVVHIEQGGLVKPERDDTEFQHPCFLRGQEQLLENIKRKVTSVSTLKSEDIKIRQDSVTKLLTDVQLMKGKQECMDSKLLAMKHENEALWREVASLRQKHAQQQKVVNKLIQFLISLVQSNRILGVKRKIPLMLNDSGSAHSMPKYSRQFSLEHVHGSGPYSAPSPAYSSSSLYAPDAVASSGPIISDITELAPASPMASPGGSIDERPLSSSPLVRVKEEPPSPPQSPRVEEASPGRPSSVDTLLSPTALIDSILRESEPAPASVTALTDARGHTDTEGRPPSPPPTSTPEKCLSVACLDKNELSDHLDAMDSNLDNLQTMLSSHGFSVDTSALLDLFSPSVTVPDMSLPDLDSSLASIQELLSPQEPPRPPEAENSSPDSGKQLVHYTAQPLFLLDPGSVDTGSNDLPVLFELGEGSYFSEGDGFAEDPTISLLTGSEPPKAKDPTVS
# ETV1, sequence (P50549 whole entry): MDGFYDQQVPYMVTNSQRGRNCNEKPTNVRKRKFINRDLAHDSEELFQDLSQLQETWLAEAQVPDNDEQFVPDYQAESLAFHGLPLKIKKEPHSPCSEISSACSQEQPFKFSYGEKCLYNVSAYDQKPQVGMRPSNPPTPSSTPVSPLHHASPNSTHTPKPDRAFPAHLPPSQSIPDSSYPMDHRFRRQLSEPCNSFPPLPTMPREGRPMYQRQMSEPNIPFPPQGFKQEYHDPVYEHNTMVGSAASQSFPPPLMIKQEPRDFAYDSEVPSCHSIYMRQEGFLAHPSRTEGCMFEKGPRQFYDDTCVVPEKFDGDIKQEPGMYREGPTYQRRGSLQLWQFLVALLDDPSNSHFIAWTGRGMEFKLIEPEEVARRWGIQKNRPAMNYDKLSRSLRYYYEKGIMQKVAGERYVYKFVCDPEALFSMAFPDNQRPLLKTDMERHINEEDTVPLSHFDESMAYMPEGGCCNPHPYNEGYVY
sequence,measurement,setting,value
ACTCTG,binding signal,[1],"1.28 fold enrichment (6-mer frequency, TF over GST control)"
same,binding signal,[2],"1.23 fold enrichment (6-mer frequency, TF over GST control)"
same,binding signal,[3],"1.38 fold enrichment (6-mer frequency, TF over GST control)"
same,binding signal,[4],"1.24 fold enrichment (6-mer frequency, TF over GST control)"
same,binding signal,[5],"1.37 fold enrichment (6-mer frequency, TF over GST control)"
same,binding signal,[6],"1.33 fold enrichment (6-mer frequency, TF over GST control)"
same,binding signal,[7],"1.26 fold enrichment (6-mer frequency, TF over GST control)"
same,binding signal,[8],"1.21 fold enrichment (6-mer frequency, TF over GST control)"
same,binding signal,[9],"1.14 fold enrichment (6-mer frequency, TF over GST control)"
same,binding signal,[10],"1.27 fold enrichment (6-mer frequency, TF over GST control)"
same,binding signal,[11],"1.27 fold enrichment (6-mer frequency, TF over GST control)"
same,binding signal,[12],"1.12 fold enrichment (6-mer frequency, TF over GST control)"
same,binding signal,[13],"1.51 fold enrichment (6-mer frequency, TF over GST control)"
same,binding signal,[14],"1.24 fold enrichment (6-mer frequency, TF over GST control)"
same,binding signal,[15],"1.23 fold enrichment (6-mer frequency, TF over GST control)"
same,binding signal,[16],"1.23 fold enrichment (6-mer frequency, TF over GST control)"
same,binding signal,[17],"1.15 fold enrichment (6-mer frequency, TF over GST control)"
same,binding signal,[18],"1.12 fold enrichment (6-mer frequency, TF over GST control)"
same,binding signal,[19],"1.25 fold enrichment (6-mer frequency, TF over GST control)"
